Bioassay records as filed in PubChem.
TGFb SMAD3 inh = qHTS for Inhibitors of TGF-b. hit rate 1.2% among 410,000. HepG2 CAGA-GFP TGF-b/SMAD3 reporter, GFP fluorescence, 18 h; TGF-beta stimulated, 500 pg/mL final. Potency, µM (highest dose often 46.1 µM), inactives show at the highest dose activity, negative = inhibition, usual class: inhibitors. AID 588855, 2011; also: % is scaled to controls: 0 for no effect and ±100 for the full control effect; nearly all actives have a fitted effect of over 65% in size
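HEPG2 CAGA-GFP, 1000 cells/well; 2 h settle, 37 C; cpd via pin tool; TGF-b 500 pg/mL final; 18 h, 37 C; GFP imaging ex488/em500-530; %Activity normalised to -TGF-b and +DMSO controls; CRC fit, curve class.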
S2 tox = Viability Counterscreen for Primary qHTS for Inhibitors of ATXN expression; S2 cells (HEK-293 line with an ATXN2-luciferase reporter) viability, CellTiter-Fluor protease fluorescence, 24 h; Potency, µM (doses to about 56.7 µM), actives largely listed as cytotoxic; hit rate 0.49% among 400,000; AID 651635, 2014; also: nearly all actives have a fitted effect of over 40% in size
HepG2 viability = qHTS for Inhibitors of TGF-b: Cytotox Counterscreen; hit rate 0.76% among 410,000; Potency, µM (top dose mostly 46.1 µM), for inactives: top-dose activity change, negative = cytotoxicity, usual class: cytotoxic; AID 588856, 2011; HepG2 CAGA-GFP viability, ATP luminescence, 18 h
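HepG2 CAGA-GFP cells (1000/well, DMEM with 1% FBS) received compound, then TGF-beta at 500 pg/mL final, and were incubated 18 hours at 37 degrees C. Viability was read by CellTiter-Glo luminescence. Media-only wells were set as complete cell-killing and DMSO as no toxicity.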
ATXN2 expr inh = Primary qHTS for Inhibitors of ATXN expression | hit rate 0.72% among 360,000 | HEK-293 ATXN2-luciferase reporter, luminescence, 24 h | Potency, µM (titrated, usually from 57 µM), for the others: top-dose activity change, negative = inhibition, usual class: inhibitors; also: % is scaled to controls: 0 for no effect and ±100 for the full control effect; nearly all actives have a fitted effect of over 55% in size
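qHTS (up to 57 uM final) was run with 24 h compound exposure of reporter cells at 37 °C. Each well was multiplexed: SteadyGlo luminescence measured ATXN2-luciferase expression after a fluorogenic Gly-Phe-AFC viability readout (25 uM final).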
HT1080 IDH1KD tx = qHTS for induction of synthetic lethality in tumor cells producing 2HG: qHTS for the HT-1080-IDH1KD cell line; hit rate 2% among 360,000; AID 686971, 2013; Potency, µM (top dose mostly 46.1 µM), for the others: at the top dose activity, negative = toxicity, usual class: cytotoxic; HT-1080 IDH1 knockdown viability, ATP luminescence, 48 h;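 also: 0% = DMSO wells and -100% = cell-free medium wells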
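IDH1KD HT-1080 cells, 750/well, RPMI + 5% FBS; compound pinned after 2 h settling; 48 h, 37 °C; CellTiter-Glo luminescence; % activity normalised to DMSO and no-cell wells; curves fitted, classed by r2 and efficacy.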
HT1080NT lethal = qHTS for induction of synthetic lethality in tumor cells producing 2HG: qHTS for the HT-1080-NT fibrosarcoma cell line | HT-1080-NT fibrosarcoma viability, CellTiter-Glo ATP luminescence, 48 h | Potency, µM (top dose mostly 46.1 µM), without a hit: top-dose activity, negative = less viability, most hits filed as cytotoxic | hit rate 1.6% among 360,000 | AID 686970, 2013;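 also: NT is the 2HG producing partner of a matched IDH1 knockdown line; 0% = DMSO-treated cells and -100% = media-only wells without cells; nearly all actives have a fitted effect of over 55% in size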
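A 48-hour cytotoxicity screen used HT-1080-NT cells plated 2 hours before compound delivery. ATP-based CellTiter-Glo luminescence measured viability, normalized to DMSO and no-cell controls.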
* marks the source's active call; other numbers are inactive results; i = inactive; ? = inconclusive; / = no result shown; ! = a repeat was not active. Rows were chosen to be rich in hits. Some 3.8% of all compounds tested hit in one or more screens of this group. Calls follow the shape of the dose curve; as a rule, active = well fitted curve in the direction sought with a large enough effect; inconclusive = small, poorly fitted or top-dose-only effect, or another doubt; inactive = no such curve, though single readings can be large; an effect the other way counts as inactive or inconclusive. Potency is read from the fitted curve at half-maximal effect.

SMILES | TGFb SMAD3 inh | S2 tox | HepG2 viability | ATXN2 expr inh | HT1080 IDH1KD tx | HT1080NT lethal
NCC/C=C1/c2ccccc2CSc2ccccc21 | ? | i | 15.8µM* | -30.1% | ? | 14.1µM*
CC1CCC(C(C)C)C(OCC(O)CNC(C)c2ccccc2)C1 (stereo not drawn) | ? | ? | -86.6% | ? | ? | 14.6µM*
N=c1c2c(n(Cc3ccc(Br)cc3)c3c1CCC3)CCCC2 | ? | i | -17.2% | ? | 18.4µM* | 20.6µM*
CCC1(C2CCN(C(=O)c3csc(C(C)=O)c3)CC2)NC(=O)N(CCc2scnc2C)C1=O (stereo not drawn) | / | i | / | / | / | /
Cc1nc2ccc(NC(=O)c3cccs3)cc2c(=O)n1Cc1ccc(Cl)cc1 | ? | ? | -29.8% | 14.1µM* | ? | 6.31µM*
COc1ccc(NC2=NCC(Cc3ccc(Br)cc3)S2)cc1 (stereo not drawn) | ? | ? | -39.8% | ? | 20.6µM* | ?
NS(=O)(=O)c1ccc(CCNCc2ccccc2OCc2ccc(Cl)cc2)cc1 | ? | i | -91.2% | ? | 14.6µM* | 23.1µM*
CCOC(=O)C1CCCN(C(=O)Cn2c(=O)cc(C)c3c(C)nn(C)c32)C1 (stereo not drawn) | ? | i | -12.1% | -19.3% | / | /
CCCCN(C)C(=O)c1ccc2c(c1)N(Cc1cccc(F)c1)C(=O)c1ccccc1S2 | ? | / | -57.5% | ? | / | /
COc1cc2c(c(OC)c1OC)-c1c(cc3c(c1OC)OCO3)C[C@@H](C)[C@](C)(O)C2 | / | i | / | / | / | /
Cc1ccc(CC(=O)NO)cc1 | / | / | / | / | 18.9% | -2.0%
CCOC(=O)c1cccc(NC(=O)c2cc3c(=O)n(C)c4ccccc4c3n2C)c1 | 2.5% | i | 1.6% | -4.9% | / | /
Cc1cc(=O)n(CC(=O)N2CCN(c3ccc(F)cc3)CC2)c2c1c(C)nn2C | 7.08µM* | ? | -31.8% | ? | / | /
N#CN=c1snc(-c2ccccc2Cl)n1-c1ccccc1Cl | ? | / | 2.2% | / | / | /
COc1ccc(CN2CCN(C(c3ccc(F)cc3)c3ccc(F)cc3)CC2)c(OC)c1OC | ? | ? | -28.4% | 39.8µM*! | ? | ?
COc1ccc(OC)c(-c2ccnc(-n3ncc(C(=O)N(C)CCO)c3C3CC3)n2)c1 | / | i | / | / | / | /
S=c1c2c(nc3nc[nH]n13)CCC2 | 10µM* | 6.31µM* | -63.8% | / | -3.8% | -7.3%
CCOC(=O)[C@]12CCCC=C1N(Cc1ccccc1)C(=O)[C@H](CC(=O)N1CCN(C(=O)C3CC3)CC1)C2 | / | / | / | / | -13.6% | 6.2%
O=C(N/N=C/c1cccs1)c1n[nH]c2c1CCC2 | -29.5% | ? | 0.4% | ? | 6.51µM* | 7.31µM*
CC(C)n1c(/N=C/c2ccccc2O)nc2ccccc21 | 0.8% | i | 0.0% | -17.6% | -0.9% | -0.5%
O=CNc1cc(-c2ccc(C(=O)NC3CC3)cc2)cn2c(-c3ccccc3)cnc12 | -16.2% | ? | -15.6% | 0.0% | 5.8µM* | 6.51µM*
Cc1ccc(NC(=O)c2ncn(CCCN3CCN(Cc4cccc5ccccc45)CC3)n2)cc1C | ? | 31.6µM* | -84.8% | ? | ? | ?
CCOC(=O)c1c(NC(=O)COC(=O)c2ccccc2NC)sc(C(=O)N(C)C)c1C | ? | ? | -7.6% | 31.6µM* | ? | -28.5%
CCCCCCCCN(CCCCCCCC)c1ccc(/C=C/c2ccnc3ccccc23)cc1 | 11.5% | / | 8.8% | / | / | /
CSc1nc(N)nc(SCCS(=O)(=O)c2ccc(Cl)cc2)c1C#N | ? | ? | 0.0% | ? | 11.2µM* | ?
SMILES | TGFb SMAD3 inh | S2 tox | HepG2 viability | ATXN2 expr inh | HT1080 IDH1KD tx | HT1080NT lethal
O=C(C[n+]1ccncc1)c1cccc2ccccc12 | -20.4% | / | -15.7% | / | / | /
Cc1c(C(=O)N(C)C2CCOC2)cnn1-c1ncc2c(n1)-c1ccccc1CCC2 (stereo not drawn) | / | i | / | / | / | /
Cc1cc(Cl)ccc1NC(=O)C1CCN(c2nnc(-n3c(C)ccc3C)s2)CC1 | / | / | -24.2% | / | / | /
CC(C)=CCC[C@H](C)CC1Cc2[nH]c(=S)[nH]c(=O)c2C(c2ccc(Cl)cc2)O1 (stereo partly drawn) | / | ? | / | ? | 16.4µM* | ?
O=C(Nc1ccccc1)c1cc(N2CCOCC2)nc2ccccc12 | -20.9% | i | 1.9% | 0.5% | -7.8% | -13.6%
COc1cc(Cl)cc(/C=C/c2ccc3ccccc3n2)c1OC(C)=O | -5.8% | i | -67.2% | 75.1% | 14.6µM* | 14.6µM*
O=C(Nc1ccc(Oc2ccccc2)cc1)c1csc([C@@H]2O[C@H](CO)[C@@H](O)[C@H]2O)n1 | 2.8% | ? | 4.1% | -18.0% | 7.31µM* | ?
O=C(Nc1nc2c(F)cccc2s1)c1ccc([N+](=O)[O-])o1 | 3.6% | i | -20.1% | -13.5% | -6.6% | 1.4%
Cc1c(C(=O)N2CCOCC2)sc(NC(=O)CCl)c1C#N | -0.3% | i | -8.0% | -12.1% | 11.6µM* | 13µM*
CCc1cc2c(=O)c(-c3cnn(-c4ccccc4)c3)coc2c(CN2CCOCC2)c1O | ? | i | 0.2% | ? | 8.1% | 16.9%
O=S(=O)(c1ccc(Cl)c(Cl)c1)c1snnc1-c1ccccc1 | ? | 12.6µM* | 15.8µM* | 28.2µM* | 8.2µM* | 16.4µM*
CCOC(=O)c1ccc2nc(NC(=O)C(C)C)sc2c1 | ? | i | -28.1% | 46.5% | 1.7% | -0.8%
Fc1ccc(NC(=S)N/N=C/c2ccc(F)c(F)c2)cc1 | ? | i | 14.8% | 14.1% | 10.6% | -0.1%
COc1cc(OC)c2c(-c3cccc(-c4ccc(OC)c(F)c4)c3)cc(=O)oc2c1 | ? | i | -19.7% | 19.9% | 0.651µM* | ?
C/C(=N\NC(=O)c1ccc(NS(=O)(=O)c2cccs2)cc1)c1ccc(O)cc1O | ? | i | -1.7% | -63.8% | 23.1µM* | ?
CC(=O)N1CCC[C@H]1C(=O)NCC1Cc2cc(F)cc(-c3ccc(F)c(C)c3)c2O1 (stereo partly drawn) | / | i | / | / | / | /
Cc1ccc(C(=O)N(Cc2cc3cc4c(cc3nc2N2CCOCC2)CCC4)CC2CCCO2)s1 (stereo not drawn) | / | i | / | / | / | /
CCOC(=O)c1ccccc1NC(=O)N1CCN2CCCCC2C1 (stereo not drawn) | ? | / | -1.6% | / | / | /
